Screen size: about 2,300 compounds; about 1,100 (48%) were called active. So high a share suggests a set chosen from earlier hits. These entries were drawn from the full list. Unmarked numbers belong to inactive results.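 Rule for the calls: active = inhibition above the mean inhibition of all tested sample wells plus 3 SD (cut at about 10% in these data); inactive = the rest.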

For this test, the target named is Luciferin 4-monooxygenase (Photinus pyralis) (UniProt P08659). As to the kind of experiment: firefly luciferase inhibitors, HSP90 counter-screen, confirmation, artefact control for HSP90 inhibitor project, biochemical, luminescence, triplicate (AID 1847).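 Note: 0% = DMSO with luciferase and 100% = wells lacking luciferase.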 As to conditions: purified native firefly luciferase, at 5.9 µM, hits give high values. (In general: The purpose of a counterscreen is to sort out artefacts and off-target activity.)
Chain of Luciferin 4-monooxygenase (Photinus pyralis) (P08659 whole entry, looked up): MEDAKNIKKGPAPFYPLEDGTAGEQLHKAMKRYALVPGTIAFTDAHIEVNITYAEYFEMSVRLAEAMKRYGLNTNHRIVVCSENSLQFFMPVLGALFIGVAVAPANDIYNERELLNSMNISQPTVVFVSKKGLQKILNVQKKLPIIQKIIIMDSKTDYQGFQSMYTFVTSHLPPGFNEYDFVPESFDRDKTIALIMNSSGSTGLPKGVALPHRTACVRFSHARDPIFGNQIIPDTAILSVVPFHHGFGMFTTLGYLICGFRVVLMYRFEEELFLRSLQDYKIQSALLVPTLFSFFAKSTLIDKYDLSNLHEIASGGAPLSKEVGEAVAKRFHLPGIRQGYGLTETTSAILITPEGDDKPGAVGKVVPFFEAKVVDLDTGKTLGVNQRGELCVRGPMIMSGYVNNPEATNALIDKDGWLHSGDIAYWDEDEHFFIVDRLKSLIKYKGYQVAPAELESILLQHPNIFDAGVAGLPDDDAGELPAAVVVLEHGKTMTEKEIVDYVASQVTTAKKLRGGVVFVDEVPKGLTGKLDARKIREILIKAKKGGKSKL
One may read the inhibition as the change of the read-out against control, counted positive when it falls. For `COc1cccc(-c2nc3ccc(N4CCN(C)CC4)cc3[nH]2)c1`, the inhibition is 38.9% (active). Consider `O=c1c2ccccc2nc(/C=C/c2ccco2)n1-c1ccccc1O`, for which the inhibition is 4.47%.

The record behind these values is PubChem BioAssay AID1847 (The Scripps Research Institute Molecular Screening Center, 2009).
